NPC1 promoter act: activators of NPC1 promoter; Huh7 NPC1 promoter luciferase reporter, 24 h; Potency, µM (highest dose often 9.22 µM), without a hit: at the top dose activation, most hits filed as activators; hit rate 2.4% among 320,000; note: % of control where 0% means no effect; nearly all actives have a fitted effect of over 60% in size
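Luminescence read-out of NPC1 promoter-driven luciferase in stably transfected Huh7 cells; compounds delivered in DMSO and left 24 h at 37C, 5% CO2, qHTS titration format.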
ELG1 genotoxic: induces genotoxicity in HEK293T cells with luciferase-tagged ELG1 | HEK293T ELG1-luciferase reporter, luminescence, 16 h | Potency, µM (titrated, usually from 46 µM), for inactives: at the top dose activity change, positive = activation, actives largely listed as activators | hit rate 1.3% among 330,000; note: % of control where 0% means no effect; nearly all actives have a fitted effect of over 60% in size
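Genotoxicity was scored as increased ELG1-luciferase reporter signal, measured by ONE-Glo luminescence (30 min, room temperature). Compound or vehicle exposure of the HEK293T reporter cells lasted 16 hr at 37°C.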
FLuc counter: counter-screen for miR-21 project: firefly luciferase inhibitors or activators; purified FLuc, Km substrates, luminescence inhibition; Potency, µM (titrated, usually from 57.5 µM), for the others: at the highest dose activity change, negative = inhibition, usual class: inhibitors; hit rate 6.9% among 360,000; AID 588342;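 note: plate controls were vehicle for no effect and reference inhibitor for full effect; nearly all actives have a fitted effect of over 55% in size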
Target sequence (P08659 whole entry, looked up): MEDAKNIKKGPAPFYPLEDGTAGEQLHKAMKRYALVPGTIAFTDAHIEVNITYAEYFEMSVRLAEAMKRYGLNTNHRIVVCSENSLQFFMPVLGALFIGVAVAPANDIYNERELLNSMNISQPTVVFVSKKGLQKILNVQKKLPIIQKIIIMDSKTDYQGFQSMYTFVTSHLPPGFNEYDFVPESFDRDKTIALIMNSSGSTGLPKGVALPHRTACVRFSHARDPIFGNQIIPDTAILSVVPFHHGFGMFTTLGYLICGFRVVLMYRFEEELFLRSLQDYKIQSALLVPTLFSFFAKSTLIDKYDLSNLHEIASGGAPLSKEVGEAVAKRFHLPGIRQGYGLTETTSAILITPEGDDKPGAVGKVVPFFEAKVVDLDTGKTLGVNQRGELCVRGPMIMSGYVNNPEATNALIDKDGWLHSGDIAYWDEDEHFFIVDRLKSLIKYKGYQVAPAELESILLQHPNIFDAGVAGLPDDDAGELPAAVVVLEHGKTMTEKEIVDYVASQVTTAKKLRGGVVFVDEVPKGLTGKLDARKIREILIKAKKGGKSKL
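Biochemical qHTS of compounds, final roughly 60 µM downward over six points, against 10 nM purified firefly luciferase using Km concentrations of substrates (10 uM D-luciferin, 10 uM ATP) in Tris acetate pH 7.5 buffer; luminescence output.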
SMN2 splice up: increases expression of the SMN2 splice variant | Potency, µM (doses to about 46.1 µM), inactives show top-dose activity change, positive = activation, hits mostly activators | AID 1458 | hit rate 2.8% among 210,000 | HEK293 SMN2-luciferase splicing reporter, luminescence, 30-36 h; note: % of control where 0% means no effect; nearly all actives have a fitted effect of over 55% in size
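HEK293 cells carry an SMN2 […]–luciferase reporter in which exon 7 inclusion puts luciferase in frame. Cells were plated 10-12 h before compound addition, then incubated 30-36 h at 37C. ONE-Glo luminescence was read; sodium butyrate at 4.5 mM final served as control.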
ELG1 DNA repair: blocks ELG1-dependent DNA repair in HEK293T cells; HEK293T ELG1-luciferase reporter, luminescence, 16 h; DNA damage induced by 5-fluorouridine; Potency, µM (series often up to 46.1 µM), for inactives: top-dose activity change, negative = inhibition, hits mostly inhibitors; hit rate 2.3% among 330,000; AID 504467; note: % is set by controls: 0 for no effect and ±100 for the full control effect; nearly all actives have a fitted effect of over 55% in size
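Overnight (16 hr) co-exposure of 2,000 cells/well to 5-fluorouridine and compound at 37 °C preceded detection. Luciferase was quantified via ONE-Glo luminescence; loss of signal denotes inhibition.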
Rab9 prom act: Rab9 promoter activation; Huh7 Rab9 promoter-luciferase reporter, luminescence, 24 h; Potency, µM (highest dose often 9.22 µM), for inactives: at the highest dose activation, negative = inhibition, hits mostly activators; hit rate 2.8% among 320,000; note: % of control where 0% means no effect; nearly all actives have a fitted effect of over 60% in size
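Measured in stably transfected Huh7 cells bearing a Rab9 promoter–luciferase construct: 24 h compound treatment at 37 °C, followed by luminescence detection.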
An asterisk follows results filed as active; ? = inconclusive; . = not tested or not shown; [ ] = remark or other dose. Hits are enriched below; roughly 9.3% of the tested compounds scored in any of these assays. Calls come from the whole dose curve; as a rule, active = well fitted curve in the direction sought with a large enough effect; inconclusive = small, poorly fitted or top-dose-only effect, or another doubt; inactive = no such curve, though single readings can be large; an effect the other way counts as inactive or inconclusive. Potency is the fitted concentration of half-maximal effect.

SMILES | NPC1 promoter act | ELG1 genotoxic | FLuc counter | SMN2 splice up | ELG1 DNA repair | Rab9 prom act
Cc1ccc(CNC(=O)Nc2ccccc2)c(C)c1 | 2.5µM* | 18µM* | 2.7µM* | . | ? | 3.2µM*
CCn1c(SCC(=O)OC)nnc1-c1c[nH]c2ccccc12 | 3% | 0% | 2% | . | -2% | 3%
COc1ccccc1CCNC(=O)c1nc(-c2cccs2)no1 | ? | ? | 17µM* | ? | ? | ?
CCCn1c(CCC(=O)Nc2ccc(OCC)cc2)nc2cccnc21 | . | . | -1% | 13% | . | .
CCOC(=O)C1CCN(C(=O)c2cc(S(=O)(=O)N3CCCCCC3)ccc2OC)CC1 | 3% | -6% | -1% | . | 0% | 4%
COc1ccc(CNC(=O)Nc2ccc(OC)cc2)cc1 | -1% | 15% | -2% | 29% | 13% | -4%
O=C(CSc1nc2ccccc2s1)N1c2ccccc2Sc2ccc(Cl)cc21 | 0% | 0% | 0% | -28% | -4% | -5%
COC(=O)c1sc(NC(=O)c2c(-c3ccccc3)noc2C)nc1C | 1% | 2% | ? | . | -6% | -2%
O=C(COc1ccc(Cl)cc1Cl)NC1CCSC1=O (configuration not stated) | ? | 16µM* | 11µM* | ? | ? | 3.5µM*
CCCCc1ccc(NC(=O)CSC2=NN3CCCC(=O)N=C3S2)cc1 | -3% | 7% | ? | . | -23% | -3%
c1cc(CNC2C3CC4CC(C3)CC2C4)ccn1 (configuration not stated) | -8% | 4% | -3% | -35% | -4% | -5%
Cc1ccccc1NCc1nc2ccccc2n1C | 1.4µM* | 4.1µM* | 4.3µM* | . | ? | 2µM*
Cc1nc(Nc2ccc(S(N)(=O)=O)cc2)sc1C(=O)Nc1ccccc1 | -5% | -4% | -1% | -6% | 7% | -1%
CN(c1ccccc1)c1ccc(/C=N/N2CCOCC2)cc1 | 1.8µM* | 18µM* | 1.7µM* | 7.9µM* | ? | 1.3µM*
COc1cccc(-c2csc(NC(=O)Nc3ccccc3)n2)c1 | -2% | -17% | 13µM* | . | ? | -5%
COCCNC(=O)CSc1n[nH]c(=O)n1CCc1ccccc1 | -6% | 2% | -3% | . | 9% | -10%[1.84 µM]
C=CCN=Cc1sc2ccc(OCC)cc2c1O | 3.2µM* | ? | 8.5µM* | . | ? | 2.8µM*
O=C(COc1ccc(Cl)cc1)NNC(=O)c1cccnc1 | 1% | 0% | -6% | -13% | -14% | -2%
CC(=O)N1CCOc2ccc(S(=O)(=O)NCC3CCC(C(=O)Nc4ccc(C)cn4)CC3)cc21 (configuration not stated) | -23% | -11% | 1% | . | 5.2µM* | -27%
O=C(Nc1ccc2c(c1)OCO2)c1n[nH]c(=O)c2ccccc12 | 2.8µM* | ? | ? | . | ? | 3.5µM*
CC(C)CC(=O)Nc1ccc(-c2nnn(CC(=O)NCc3ccco3)n2)cc1 | ? | ? | 11µM* | ? | ? | ?
Cc1c(/C=N/NC(=O)c2cccnc2)c2ccccn2c1C(=O)c1ccc(F)cc1 | -2% | -11% | 15µM* | -24% | 18µM* | -3%
CC(C)[C@H](Nc1ccc(C(F)(F)F)cc1[N+](=O)[O-])C(=O)O | -1% | -2% | 1% | . | 5% | 3%
CCc1nc(NCCCN2CCOCC2)c2oc3ccccc3c2n1 | -3% | -8% | -11% | 17% | ? | -5%
Cn1c(O)c(/C=N/NC(=O)c2cc3ccccc3cc2O)c2ccccc21 | ? | ? | 17µM* | . | ? | 3.5µM*
SMILES | NPC1 promoter act | ELG1 genotoxic | FLuc counter | SMN2 splice up | ELG1 DNA repair | Rab9 prom act
CCCS(=O)(=O)N1CCc2ccc(NC(=O)c3ccccc3Cl)cc2C1 | 2% | -3% | 17µM* | . | ? | 0%
CCOC(=O)c1sc(NC(C)=O)cc1C | 0% | -1% | -10% | 2% | 8% | -2%
CCc1noc(C)c1C(=O)Nc1ccc(-c2nnc3n2CCCCC3)cc1 | 0% | 3% | 5% | . | 3% | 2%
Cc1cc(N2CCN(C)CC2)nc2ccc(NC(=S)N3CCN(c4ccc(F)cc4)CC3)cc12 | -8% | -3% | 0% | -22% | -14% | -10%
O=C(Nc1cc(S(=O)(=O)Nc2ccccc2Cl)ccc1O)c1cc2c(s1)CCCC2 | -4% | -1% | -1% | . | -2% | -5%
O=C(N/N=C/c1ccc[nH]1)c1ccc2c(c1)OCO2 | -5% | ? | 13µM* | ? | ? | 12%
O=c1[nH]c(SCc2ccc(Cl)cc2)nc2ccsc12 | 30% | 11% | 6µM* | ? | ? | ?
Cc1cc2c(cc1NS(=O)(=O)c1cccc(C#N)c1)n(C)c(=O)c(=O)n2C | . | . | 3% | . | . | .
COc1ccc2c(c1)cc(C(=O)N/N=C/c1c(O)c(C(=O)O)cc3ccccc13)n2C | 0% | 2% | 2.4µM* | . | 14% | 0%
O=C1c2ccccc2C(=O)c2[nH]c(=O)[nH]c21 | -17% | -19% | 0% | . | 7.3µM* | -34%
CC(C)(C)c1ccc(C(=O)CCC(=O)OCC(=O)NCCc2ccc(S(N)(=O)=O)cc2)cc1 | -2% | 2% | 12µM* | . | 4% | -4%
N/C(Cc1ccc(Cl)cc1Cl)=N\OC(=O)c1cccs1 | 4% | 0% | -20% | -11% | 28% | 12%
CCCCc1nn2c(=O)cc(COC(=O)c3ccc(NC(=O)c4ccccc4Cl)cc3)nc2s1 | . | . | -1% | . | . | .
Cc1cccc(Cn2c(=O)n(CC3CCC(C(=O)N4CCC(C)CC4)CC3)c(=O)c3sccc32)c1 (configuration not stated) | . | . | -5% | . | . | .
CC1CCN(C(=O)c2ccc3c(c2)N(Cc2ccccc2F)C(=O)c2ccccc2S3(=O)=O)CC1 | . | . | 5% | -1% | . | .
O=C(CCC(=O)N1CCOc2ccccc21)N1CCN(c2ccccc2)CC1 | -6% | -1% | 5% | . | -1% | 12%
N#Cc1ccc(C(=O)Nc2ccn(-c3ccccc3)n2)cc1 | -1% | -7% | ? | -53% | 23µM* | -11%
CC(C)c1ccc(CCNC(=O)CCNS(=O)(=O)c2ccc(Br)cc2)cc1 | -6% | 1% | -3% | . | 13% | ?
CCOC(=O)c1cnc2cc(C)nn2c1C | -3% | 1% | -3% | -26% | 10% | 2%
COc1ccc2c(=O)c(-c3ccc4c(c3)OCO4)coc2c1 | 0.35µM* | 2.9µM* | 0.67µM* | 11µM* | ? | 0.4µM*
COc1ccc(/C(O)=C2/C(=O)C(=O)N(c3ccccn3)C2c2ccc(C(C)C)cc2)cc1 (configuration not stated) | -2% | 6% | ? | . | -8% | 0%

Screening results from PubChem BioAssay.
